Laboratory results published in PubChem BioAssay (NCI).
The panel holds about 79,000 compounds, 15% with a hit somewhere; the sample as a whole holds those more often. Values without a mark were called inactive. Calls of active or inactive are those of the source. No stated cut-off is given here; in the data, active means growth inhibition above about 70%; inactive means the rest.

Experiments:
[1] = NCI Yeast Anticancer Drug Screen. Data for the rad52 strain (AID 147);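 further: 0% = growth of vehicle-treated control cultures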; details: S. cerevisiae rad52 mutant growth inhibition, hits give high values
Summary of the method: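 Compounds are applied to a genetically defined yeast strain lacking normal DNA damage repair, and inhibition of growth is expressed relative to cultures given vehicle only.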

[2] = NCI Yeast Anticancer Drug Screen. Data for the wt1 strain (AID 149);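 further: 0% = growth of vehicle-treated wt1 cultures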; details: S. cerevisiae wt1 strain (SPY 50644) growth inhibition, hits give high values
Summary of the method: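 wt1 strain grown with compound or vehicle; inhibition taken from the growth difference.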

[3] = NCI Yeast Anticancer Drug Screen. Data for the rad50EPP+ strain (AID 151);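 further: 0% = growth of vehicle-treated control cultures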; details: S. cerevisiae rad50 mutant strain, hits give high values
Summary of the method: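 Compounds were applied to the rad50EPP+ yeast strain, which bears a defined DNA repair alteration, and growth inhibition was determined relative to vehicle-treated cultures.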

[4] = NCI Yeast Anticancer Drug Screen. Data for the mgt1 strain (AID 153); details: S. cerevisiae mgt1 mutant growth inhibition, hits give high values
Summary of the method: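 Strain: mgt1 yeast, one of a set carrying defined DNA damage repair or cell cycle control alterations. Compound-treated growth compared with vehicle.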

[5] = NCI Yeast Anticancer Drug Screen. Data for the rad50 strain (AID 155);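 further: 0% = growth of vehicle-only cultures of the same strain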; details: S. cerevisiae rad50 strain growth inhibition, hits give high values
Summary of the method: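 DNA repair mutant yeast, compound exposure, growth read-out; inhibition is taken relative to vehicle.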

[6] = NCI Yeast Anticancer Drug Screen. Data for the mec2-1 strain (AID 157); details: S. cerevisiae mec2-1 strain, hits give high values
Summary of the method: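 Strain: mec2-1 (DNA repair/cell cycle alteration). Compound exposure, then growth measured; inhibition expressed relative to vehicle.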

[7] = NCI Yeast Anticancer Drug Screen. Data for the rad14 strain (AID 159);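 further: 0% = growth of vehicle-treated control cultures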; details: S. cerevisiae rad14 strain growth inhibition, hits give high values
Summary of the method: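 DNA repair-defective yeast, compound-exposed; % growth inhibition derived by comparison with vehicle-treated controls.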

[8] = NCI Yeast Anticancer Drug Screen. Data for the sgs1 mgt1 strain (AID 161);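 further: 0% = growth of cultures given vehicle only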; details: S. cerevisiae sgs1 mgt1 strain, hits give high values
Summary of the method: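 Genetically altered yeast, compound exposure, growth inhibition relative to vehicle.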

[9] = NCI Yeast Anticancer Drug Screen. Data for the CLN2oe strain (AID 163);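 further: 0% = growth of vehicle-only control cultures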; details: S. cerevisiae CLN2oe strain, hits give high values
Summary of the method: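 Growth of a genetically modified yeast strain is measured after compound exposure and compared with cultures given vehicle alone.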

[10] = NCI Yeast Anticancer Drug Screen. Data for the cln2 rad14 strain (AID 165);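 further: 0% = growth equal to vehicle treated cultures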; details: S. cerevisiae cln2 rad14 strain, hits give high values
Summary of the method: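 Compounds are applied to the cln2 rad14 yeast strain, and growth is then compared with that of vehicle-treated cultures to give inhibition.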

[11] = NCI Yeast Anticancer Drug Screen. Data for the bub3 strain (AID 167); details: S. cerevisiae bub3 mutant strain, hits give high values
Summary of the method: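 In this screen, a yeast mutant lacking normal mitotic checkpoint function is challenged with compound. Relative growth versus vehicle gives the inhibition value.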

[12] = NCI Yeast Anticancer Drug Screen. Data for the wt2 strain (AID 169);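 further: 0% = growth of vehicle-treated yeast cultures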; details: S. cerevisiae wt2 strain growth inhibition, hits give high values
Summary of the method: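 This strain belongs to a panel of yeast strains with defined genetic alterations in DNA damage repair or cell cycle control. Compounds are applied, and growth inhibition is measured against vehicle-treated cultures.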

[13] = NCI Yeast Anticancer Drug Screen. Data for the mlh1 strain (AID 171);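 further: 0% = growth of vehicle-treated control cultures of the same strain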; details: S. cerevisiae mlh1 strain growth inhibition, hits give high values
Summary of the method: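 Growth of the mutant yeast strain after compound exposure, expressed as inhibition relative to vehicle-only controls.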

[14] = NCI Yeast Anticancer Drug Screen. Data for the sgs1 strain (AID 173);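 further: 0% = growth of vehicle-only control cultures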; details: S. cerevisiae sgs1 mutant, hits give high values
Summary of the method: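 Growth of a yeast strain bearing a defined genetic alteration is measured after compound treatment. Inhibition is expressed relative to vehicle-only controls.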

[15] = NCI Yeast Anticancer Drug Screen. Data for the rad18 strain (AID 177); details: S. cerevisiae rad18 mutant growth inhibition, hits give high values
Summary of the method: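 Growth of the mutant yeast strain after compound exposure, normalised to vehicle-only cultures.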

[16] = at 5.0 µM (retest, dose inferred, filed as 0.5)
[17] = at 50.0 µM (retest, dose inferred, filed as 5.0)

COc1cc(NCCCCNCC(C)(C)C)c2ncccc2c1
growth inhibition ([1]; at 1.2 µM): -3%
growth inhibition ([1]; at 3.7 µM): 1%
growth inhibition ([1]; at 11.0 µM): 8%
growth inhibition ([1]; at 33.0 µM): 14%
growth inhibition ([1]; at 100.0 µM): 26%
growth inhibition ([2]; at 1.2 µM): -2%
growth inhibition ([2]; at 3.7 µM): 1%
growth inhibition ([2]; at 11.0 µM): 4%
growth inhibition ([2]; at 33.0 µM): 0%
growth inhibition ([2]; at 100.0 µM): 1%
growth inhibition ([3]; at 1.2 µM): -8%
growth inhibition ([3]; at 3.7 µM): -12%
growth inhibition ([3]; at 11.0 µM): -16%
growth inhibition ([3]; at 33.0 µM): -19%
growth inhibition ([3]; at 100.0 µM): -17%
growth inhibition ([4]; at 1.2 µM): 0%
growth inhibition ([4]; at 3.7 µM): 3%
growth inhibition ([4]; at 11.0 µM): 6%
growth inhibition ([4]; at 33.0 µM): 14%
growth inhibition ([4]; at 100.0 µM): 2%
growth inhibition ([5]; at 1.2 µM): -5%
growth inhibition ([5]; at 3.7 µM): 1%
growth inhibition [5, 16]: 11%
growth inhibition ([5]; at 11.0 µM): 6%
growth inhibition ([5]; at 33.0 µM): 10%
growth inhibition [5, 17]: 25%
growth inhibition ([5]; at 50.0 µM): 59.9%
growth inhibition ([5]; at 100.0 µM): 35%
growth inhibition ([6]; at 1.2 µM): -3%
growth inhibition ([6]; at 3.7 µM): -4%
growth inhibition [6, 16]: -3%
growth inhibition ([6]; at 11.0 µM): 0%
growth inhibition ([6]; at 33.0 µM): 2%
growth inhibition [6, 17]: 16%
growth inhibition ([6]; at 50.0 µM): 18%
growth inhibition ([6]; at 100.0 µM): 13%
growth inhibition ([7]; at 1.2 µM): -1%
growth inhibition ([7]; at 3.7 µM): 8%
growth inhibition ([7]; at 11.0 µM): 29%
growth inhibition ([7]; at 33.0 µM): 32%
growth inhibition ([7]; at 100.0 µM): 28%
growth inhibition [8, 16]: 1%
growth inhibition [8, 17]: 28%
growth inhibition ([8]; at 50.0 µM): 51.8%
growth inhibition ([9]; at 1.2 µM): 0%
growth inhibition ([9]; at 3.7 µM): 2%
growth inhibition ([9]; at 11.0 µM): 12%
growth inhibition ([9]; at 33.0 µM): 25%
growth inhibition ([9]; at 100.0 µM): 39%
growth inhibition [10, 16]: 5%
growth inhibition [10, 17]: 33%
growth inhibition ([10]; at 50.0 µM): 51.6%
growth inhibition ([11]; at 1.2 µM): -2%
growth inhibition ([11]; at 3.7 µM): -2%
growth inhibition [11, 16]: 3%
growth inhibition ([11]; at 11.0 µM): 0%
growth inhibition ([11]; at 33.0 µM): 19%
growth inhibition [11, 17]: 20%
growth inhibition ([11]; at 50.0 µM): 70.9% (active)
growth inhibition ([11]; at 100.0 µM): 37%
growth inhibition ([12]; at 1.2 µM): -1%
growth inhibition ([12]; at 3.7 µM): -1%
growth inhibition ([12]; at 11.0 µM): 3%
growth inhibition ([12]; at 33.0 µM): 5%
growth inhibition ([12]; at 100.0 µM): 5%
growth inhibition ([13]; at 1.2 µM): -3%
growth inhibition ([13]; at 3.7 µM): -1%
growth inhibition ([13]; at 11.0 µM): 5%
growth inhibition ([13]; at 33.0 µM): 12%
growth inhibition ([13]; at 100.0 µM): 16%
growth inhibition ([14]; at 1.2 µM): -3%
growth inhibition ([14]; at 3.7 µM): -2%
growth inhibition ([14]; at 11.0 µM): 6%
growth inhibition ([14]; at 33.0 µM): 15%
growth inhibition ([14]; at 100.0 µM): 20%
growth inhibition ([15]; at 1.2 µM): -5%
growth inhibition ([15]; at 3.7 µM): 0%
growth inhibition ([15]; at 11.0 µM): 7%
growth inhibition ([15]; at 33.0 µM): 8%
growth inhibition ([15]; at 100.0 µM): 16%
